Records with an inconclusive call do not appear. Calls of active or inactive are those of the source. Unless noted, the call rests on the fitted dose curve; in most records, active means well fitted curve in the direction sought with a large enough effect in the repeat runs; inconclusive means weak or mixed curves; inactive means no such curve, though single readings can be large; an effect the other way counts as inactive or inconclusive.

Data on 15 compounds can be found in PubChem BioAssay (Tox21).

Assay [1] in a line: qHTS assay to identify small molecule that activate the aryl hydrocarbon receptor (AhR) signaling pathway - cell viability counter screen (AID 743086). Further: nearly all actives have a fitted effect of over 45% in size. Further: potency means the concentration at half of the fitted maximal effect. The gist of the method: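 HepG2-AhR-luc (HG2L7.5c1) cells, 4000/well, were preincubated 5 h at 37C, exposed to compound in qHTS format for 24 hr at 37C, then given CellTiter-Fluor for 30 min; viability was read as fluorescence in the reporter wells.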
A general note: In qHTS, concentration-response curves come from the screen itself.

Assay [2] deals with Peroxisome proliferator-activated receptor gamma (Homo sapiens) (UniProt P37231). Nature of the assay: qHTS assay to identify small molecule antagonists of the peroxisome proliferator-activated receptor gamma (PPARg) signaling pathway (AID 743191; calls by dose curve; further: nearly all actives have a fitted effect of over 30% in size; further: potency means the concentration at half of the fitted maximal effect). In outline:
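GeneBLAzer PPARg UAS-bla HEK293H cells carrying a UAS-driven beta-lactamase reporter were plated at 3000 cells/well, preincubated 5 h at 37C, then given compound for 17 h at 37C; LiveBLAzer B/G FRET substrate was read after 1 h at room temperature.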

The nature of assay [3]: qHTS assay to identify small molecule antagonists of the peroxisome proliferator-activated receptor gamma (PPARg) signaling pathway - cell viability counter screen (AID 743194). Further: nearly all actives have a fitted effect of over 55% in size. The settings on record: Potency: co-treated with 50 nM rosiglitazone. In outline: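 PPARg-UAS-bla HEK293H cells were plated, rested 5 h at 37 C, then treated with compounds plus rosiglitazone (50 nM final) for 17 h at 37 C; viability was then read by CellTiter-Glo luminescence after 30 min at room temperature.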

The nature of assay [4]: qHTS assay for small molecule agonists of the antioxidant response element (ARE) signaling pathway - cell viability counter screen (AID 743203; calls by dose curve; further: nearly all actives have a fitted effect of over 55% in size; further: potency means the concentration at half of the fitted maximal effect). In outline:
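Viability counter screen: stably transfected ARE-bla HepG2 line, 16 hrs compound exposure at 37C/5% CO2, ATP-based CellTiter-Glo luminescence measured in the reporter wells.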

Assay [5] is described as follows: qHTS assay for small molecule activators of the heat shock response signaling pathway (AID 743210; active means well fitted activation curve with a large enough effect in the signal ratio in the repeat runs, with a control signal flat, not every such curve was filed as active; the % refers to the signal ratio; further: series mostly up to about 63 µM). In outline: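 Heat shock element–beta-lactamase HeLa reporter cells; qHTS with compounds for 5 h at 37 C; detection by FRET substrate fluorescence after 2.5 h at RT.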
Assay [6] is described as follows: qHTS assay to identify small molecule agonists of the peroxisome proliferator-activated receptor delta (PPARd) signaling pathway - cell viability counter screen (AID 743211). Further: nearly all actives have a fitted effect of over 55% in size. Further: potency means the concentration at half of the fitted maximal effect. In outline: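 PPARd-bla HEK293H cells (3000/well) were pre-incubated 5 h at 37 C, then exposed to compound for 17 h at 37 C. After 2 h with LiveBLAzer substrate, CellTiter-Glo was added to the same wells; luminescence read after 30 min at room temperature.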

Assay [7] in a line: qHTS assay to identify small molecule antagonists of the peroxisome proliferator-activated receptor delta (PPARd) signaling pathway - cell viability counter screen (AID 743213). Further: nearly all actives have a fitted effect of over 50% in size. Further: potency means the concentration at half of the fitted maximal effect. In outline:
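Luminescence from CellTiter-Glo, added after the bla read and incubated 30 min at room temperature, gives viability of HEK293H PPARd-bla cells exposed to compounds for 17 h at 37 C with 300 nM L165041.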

Assay [8] concerns the target Bile acid receptor (Homo sapiens) (UniProt Q96RI1). Nature of the assay: qHTS assay to identify small molecule agonists of the farnesoid-X-receptor (FXR) signaling pathway (AID 743220; active means well fitted activation curve with a large enough effect in the signal ratio in the repeat runs, not every such curve was filed as active; the % refers to the signal ratio). The gist of the method: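 FXR-UAS-bla HEK 293T cells carrying a UAS-driven beta-lactamase reporter were plated for 5 h at 37C/5% CO2, then exposed to DMSO-dissolved Tox21 10K compounds for 16 h at 37C. A LiveBLAzer B/G FRET substrate was loaded for 2 h at room temperature before fluorescence reading.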

The target of assay [9] is Vitamin D3 receptor (Homo sapiens) (UniProt P11473). Briefly: qHTS assay to identify small molecule agonists of the vitamin D receptor (VDR) signaling pathway (AID 743222; calls by dose curve). In outline: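 Fluorescence from cleaved LiveBLAzer B/G FRET substrate served as readout. VDR-bla cells had been treated 16 h at 37C with test compounds in DMSO, following a 4 h settling period, and substrate was loaded for 2 h at RT.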

Assay [10] concerns the target Peroxisome proliferator-activated receptor gamma (Homo sapiens) (UniProt P37231). Nature of the assay: qHTS assay to identify small molecule agonists of the peroxisome proliferator-activated receptor gamma (PPARg) signaling pathway (AID 743094; active means well fitted activation curve with a large enough effect in the signal ratio in the repeat runs, not every such curve was filed as active; the % refers to the signal ratio). The gist of the method:
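Reporter activation was scored by fluorescence of cleaved LiveBLAzer B/G substrate (1 h, room temperature) in PPARg-bla HEK293H cells previously treated 17 h at 37C with DMSO-dissolved compounds.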

Assay [11] is described as follows: qHTS assay for small molecule activators of the heat shock response signaling pathway - cell viability counter screen (AID 743209). Further: nearly all actives have a fitted effect of over 50% in size. The gist of the method: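 Viability of HSE-bla HeLa cells is measured with CellTiter-Glo in the wells already used for the reporter read. Compound exposure lasts 5 h at 37 C, and luminescence is read after 30 min at room temperature.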

Assay [12] deals with Peroxisome proliferator-activated receptor delta (Homo sapiens) (UniProt Q03181). Nature of the assay: qHTS assay to identify small molecule agonists of the peroxisome proliferator-activated receptor delta (PPARd) signaling pathway (AID 743212; calls by dose curve). The gist of the method: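 Beta-lactamase reporter read by fluorescence (LiveBLAzer B/G FRET, 2 h, room temperature). Test agents, in DMSO, incubated at 37 C with PPARd-bla HEK293H cells.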

Assay [13] shares this target. Briefly: qHTS assay to identify small molecule antagonists of the peroxisome proliferator-activated receptor delta (PPARd) signaling pathway (AID 743215; active means well fitted inhibition curve with a large enough effect in the signal ratio in the repeat runs, not every such curve was filed as active; the % refers to the signal ratio;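 further: cells stimulated with agonist L165041 at 300 nM final during compound exposure; series mostly up to about 62 µM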). The gist of the method:
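Plated HEK293H PPARd-bla cells rested 5 h at 37 C and 5% CO2. Compound, then agonist L165041 at 300 nM final, was added; 17 h at 37 C followed. Substrate loading, 2 h room temperature, fluorescence measured.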

Assay [14] in a line: qHTS assay to identify small molecule agonists of the farnesoid-X-receptor (FXR) signaling pathway - cell viability counter screen (AID 743218). Further: nearly all actives have a fitted effect of over 45% in size. Further: potency means the concentration at half of the fitted maximal effect. The gist of the method: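 Viability of FXR-bla HEK 293T cells is measured by ATP-based CellTiter-Glo luminescence following 16 h compound treatment at 37 C and a prior 2 h room-temperature beta-lactamase substrate step.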
Assay [15] can be described thus: qHTS assay to identify small molecule antagonists of the farnesoid-X-receptor (FXR) signaling pathway - cell viability counter screen (AID 743221; active means well fitted cell-killing curve with a large enough effect in the repeat runs, not every such curve was filed as active; further: nearly all actives have a fitted effect of over 50% in size). In outline:
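GeneBLAzer FXR-UAS-bla HEK 293T cells, compound plus chenodeoxycholic acid (50 uM final), 16 h at 37 C. CellTiter-Glo added to the same wells after the beta-lactamase read; luminescence read after 30 min at room temperature as viability.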

Assay [16] deals with Aryl hydrocarbon receptor (Homo sapiens) (UniProt P35869). Nature of the assay: qHTS assay to identify small molecule that activate the aryl hydrocarbon receptor (AhR) signaling pathway (AID 743085).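 Further: HG2L7.5c1 human HepG2 liver cells with stably integrated DRE-driven firefly reporter; series mostly up to about 70 µM; nearly all actives have a fitted effect of over 15% in size.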 In outline:
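HepG2 cells stably carrying a 20-DRE firefly luciferase reporter (HG2L7.5c1) treated with compound for 24 hr at 37C. Luciferase read by ONE-Glo luminescence, with CellTiter-Fluor viability read first.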

Assay [17] is described as follows: qHTS assay for small molecule agonists of the antioxidant response element (ARE) signaling pathway (AID 743202; active means well fitted activation curve with a large enough effect in the signal ratio in the repeat runs, not every such curve was filed as active; the % refers to the signal ratio; further: potency means the concentration at half of the fitted maximal effect). In outline: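 Following a 16 h, 37 C exposure of reporter HepG2 cells (ARE-driven beta-lactamase, 2,000 cells/well) to compounds, FRET substrate was applied for 2 h at room temperature and fluorescence intensity recorded.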
Assay [18] concerns the target Bile acid receptor (Homo sapiens) (UniProt Q96RI1). Briefly: qHTS assay to identify small molecule antagonists of the farnesoid-X-receptor (FXR) signaling pathway (AID 743217; active means well fitted inhibition curve with a large enough effect in the signal ratio in the repeat runs, not every such curve was filed as active; the % refers to the signal ratio). The gist of the method:
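Screen of the Tox21 10K library in quantitative HTS format using FXR-UAS-bla HEK 293T reporter cells. Agonist chenodeoxycholic acid, 50 uM final, added with compounds; 16 h incubation at 37 °C; beta-lactamase FRET fluorescence measured.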

Assay [19] addresses Vitamin D3 receptor (Homo sapiens) (UniProt P11473). Briefly: qHTS assay to identify small molecule antagonists of the vitamin D receptor (VDR) signaling pathway (AID 743223; active means well fitted inhibition curve with a large enough effect in the signal ratio in the repeat runs, not every such curve was filed as active; the % refers to the signal ratio). The gist of the method:
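VDR-bla cells were treated with compound plus 3 nM final 1alpha,25-dihydroxyvitamin D3 for 16 h at 37C. Beta-lactamase reporter read by B/G FRET substrate fluorescence after 2 h at room temperature. qHTS format.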

The nature of assay [20]: qHTS assay to identify aromatase inhibitors - cell viability counter screen (AID 743084).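 Further: cells stimulated with testosterone during compound exposure; nearly all actives have a fitted effect of over 55% in size.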

Vitamin D3 receptor (Homo sapiens), sequence (P11473 whole entry, looked up): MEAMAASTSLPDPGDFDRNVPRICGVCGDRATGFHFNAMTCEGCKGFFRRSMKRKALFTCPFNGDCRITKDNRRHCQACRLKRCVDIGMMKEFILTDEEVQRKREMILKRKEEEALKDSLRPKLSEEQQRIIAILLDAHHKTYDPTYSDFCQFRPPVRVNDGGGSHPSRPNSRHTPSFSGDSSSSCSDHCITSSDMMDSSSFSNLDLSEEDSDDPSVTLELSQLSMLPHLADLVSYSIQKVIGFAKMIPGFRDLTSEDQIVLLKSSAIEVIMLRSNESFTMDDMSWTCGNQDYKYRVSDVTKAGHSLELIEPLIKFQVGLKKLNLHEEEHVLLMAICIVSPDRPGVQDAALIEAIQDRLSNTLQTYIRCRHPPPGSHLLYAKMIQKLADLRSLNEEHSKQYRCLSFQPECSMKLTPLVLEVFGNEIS
Bile acid receptor (Homo sapiens), sequence (Q96RI1 whole entry, looked up): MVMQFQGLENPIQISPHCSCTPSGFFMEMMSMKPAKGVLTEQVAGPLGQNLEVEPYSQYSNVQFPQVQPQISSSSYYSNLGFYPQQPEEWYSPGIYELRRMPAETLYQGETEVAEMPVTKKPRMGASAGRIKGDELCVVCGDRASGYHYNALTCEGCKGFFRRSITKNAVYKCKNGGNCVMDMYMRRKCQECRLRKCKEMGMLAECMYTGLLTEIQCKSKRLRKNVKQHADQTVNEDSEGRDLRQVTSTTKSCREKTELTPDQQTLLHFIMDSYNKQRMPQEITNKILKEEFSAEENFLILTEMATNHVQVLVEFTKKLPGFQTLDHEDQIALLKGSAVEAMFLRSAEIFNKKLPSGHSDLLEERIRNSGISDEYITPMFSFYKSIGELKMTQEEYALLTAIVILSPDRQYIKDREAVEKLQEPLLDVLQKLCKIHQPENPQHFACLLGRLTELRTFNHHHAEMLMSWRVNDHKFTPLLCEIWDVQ
Peroxisome proliferator-activated receptor delta (Homo sapiens), sequence (Q03181 whole entry, looked up): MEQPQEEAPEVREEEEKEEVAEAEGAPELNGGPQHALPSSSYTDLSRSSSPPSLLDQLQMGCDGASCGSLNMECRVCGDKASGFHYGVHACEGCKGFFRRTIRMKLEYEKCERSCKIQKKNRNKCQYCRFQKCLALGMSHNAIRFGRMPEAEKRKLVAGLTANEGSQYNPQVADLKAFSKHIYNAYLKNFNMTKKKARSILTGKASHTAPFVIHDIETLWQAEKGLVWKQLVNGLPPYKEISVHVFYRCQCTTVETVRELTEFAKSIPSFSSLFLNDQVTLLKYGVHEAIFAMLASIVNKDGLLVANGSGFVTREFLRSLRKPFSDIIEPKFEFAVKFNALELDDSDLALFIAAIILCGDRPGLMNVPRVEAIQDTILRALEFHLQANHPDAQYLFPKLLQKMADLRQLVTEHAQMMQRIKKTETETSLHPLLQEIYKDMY
Peroxisome proliferator-activated receptor gamma (Homo sapiens), sequence (P37231 whole entry, looked up): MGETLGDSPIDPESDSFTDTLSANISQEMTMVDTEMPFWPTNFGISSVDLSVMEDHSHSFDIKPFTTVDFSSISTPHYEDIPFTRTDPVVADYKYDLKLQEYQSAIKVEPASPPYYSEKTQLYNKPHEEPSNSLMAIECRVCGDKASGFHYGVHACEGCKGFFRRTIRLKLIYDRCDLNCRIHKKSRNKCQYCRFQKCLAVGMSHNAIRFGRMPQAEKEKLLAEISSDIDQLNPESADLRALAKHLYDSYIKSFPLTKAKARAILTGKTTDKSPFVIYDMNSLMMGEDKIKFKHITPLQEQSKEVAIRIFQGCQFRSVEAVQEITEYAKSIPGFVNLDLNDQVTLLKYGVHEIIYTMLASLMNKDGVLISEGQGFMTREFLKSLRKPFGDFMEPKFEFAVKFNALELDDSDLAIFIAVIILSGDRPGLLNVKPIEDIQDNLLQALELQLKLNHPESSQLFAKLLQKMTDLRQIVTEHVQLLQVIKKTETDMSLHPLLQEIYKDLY
Aryl hydrocarbon receptor (Homo sapiens), sequence (P35869 whole entry, looked up): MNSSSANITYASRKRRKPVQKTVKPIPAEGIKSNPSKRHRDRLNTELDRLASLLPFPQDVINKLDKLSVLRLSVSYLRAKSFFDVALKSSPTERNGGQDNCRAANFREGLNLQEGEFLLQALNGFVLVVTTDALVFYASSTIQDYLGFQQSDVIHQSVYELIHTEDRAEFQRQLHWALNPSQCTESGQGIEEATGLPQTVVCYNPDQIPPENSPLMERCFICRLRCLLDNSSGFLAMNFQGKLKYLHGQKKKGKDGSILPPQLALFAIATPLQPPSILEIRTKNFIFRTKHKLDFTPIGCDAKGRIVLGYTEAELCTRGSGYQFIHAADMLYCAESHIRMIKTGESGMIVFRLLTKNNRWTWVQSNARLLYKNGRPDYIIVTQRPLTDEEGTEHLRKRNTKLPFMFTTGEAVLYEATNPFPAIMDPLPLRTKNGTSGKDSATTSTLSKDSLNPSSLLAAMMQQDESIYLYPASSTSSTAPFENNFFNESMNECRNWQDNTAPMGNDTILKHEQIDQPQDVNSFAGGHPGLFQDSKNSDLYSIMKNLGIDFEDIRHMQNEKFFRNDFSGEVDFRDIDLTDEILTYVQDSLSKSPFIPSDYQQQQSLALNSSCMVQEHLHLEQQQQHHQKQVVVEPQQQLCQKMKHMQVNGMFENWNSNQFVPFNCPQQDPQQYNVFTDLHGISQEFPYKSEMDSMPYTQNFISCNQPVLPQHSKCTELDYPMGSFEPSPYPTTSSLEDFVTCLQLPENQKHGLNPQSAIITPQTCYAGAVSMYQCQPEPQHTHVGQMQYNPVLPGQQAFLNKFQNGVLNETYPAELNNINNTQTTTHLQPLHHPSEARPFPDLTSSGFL

As for `O=C(N[C@H](c1ccccc1)[C@@H]1CN2CCC1CC2)c1c(Cl)ccc(C(F)(F)F)c1Cl`, the Potency is 39.2 µM (active) in [1], 4.97 µM (active) in assay [2], 49.3 µM (active) in assay [4] and 78.8 µM (active) in [6]. Further, the Potency entry in assay [3] and in [7] was “inactive” each time. Further, the call in assay [5], in [8] and in [9] was inactive.
Take `COP(=S)(OC)Oc1ccc([N+](=O)[O-])cc1Cl`: in assay [1], the Potency was 61.1 µM (active). In addition, the Potency entry in assay [10], in [2], in assay [3], in assay [4], in assay [11] and in assay [13] was “inactive” each time. Besides, the Potency entry in [14] and in assay [15] was “inactive” each time. Further, the compound was called inactive in [5] and in [12].
Regarding `NCCCNCCCN`, the Potency entry in [16], in [1], in [3] and in assay [4] was “inactive” each time. Moreover, the compound was called inactive in assay [5] and in [9]. The Potency in [7] was 49.7 µM (active).
With `C=CC(=O)OCCCCO`, the Potency result in assay [10], in assay [2], in assay [3], in assay [4], in assay [6] and in assay [7] was “inactive” throughout. For the same compound, the Potency result in assay [13], in [18], in assay [14] and in assay [15] was “inactive” throughout. The Potency in assay [17] is 3.86 µM (active). For the same compound, in assay [8], the compound was called inactive.
On to `CCn1cc[n+](C)c1`, for which the Potency result in assay [1], in assay [3], in [4], in [11], in [6] and in [7] was “inactive” throughout. The Potency entry in assay [14] and in assay [15] was “inactive” throughout.
`O=S1OC[C@@H]2[C@H](CO1)[C@]1(Cl)C(Cl)=C(Cl)[C@@]2(Cl)C1(Cl)Cl` (some centres undefined): the Potency result in [16], in assay [1], in [10], in [2], in assay [7] and in assay [18] was “inactive” each time. Besides, the Potency entry in [15] was “inactive”. In addition, the compound was called inactive in [9].
As to `O=C(CBr)Nc1ccc(Cl)cc1C(=O)c1ccccc1F`, the Potency entry in assay [2], in [3], in [4], in assay [11], in assay [7] and in assay [15] was “inactive” in each case. The compound was called inactive in assay [5], in [12] and in [9].
On to `C[C@]12CC[C@H]3[C@@H](CCC4=CC(=O)CC[C@@H]43)[C@@H]1CC[C@@H]2OC(=O)CCC1CCCCC1`, for which the Potency result in assay [3], in assay [4], in [11], in assay [6], in assay [7] and in [13] was “inactive” each time. Moreover, the Potency result in assay [14] and in assay [15] was “inactive” each time. Further, the compound was called inactive in assay [5], in [12], in assay [9] and in [19].
As for `CC(C)O.CC(C)O.OCCN(CCO)CCO.OCCN(CCO)CCO.[Ti]`, the Potency entry in assay [1], in assay [3], in assay [4], in assay [11], in assay [6] and in assay [7] was “inactive” each time. For the same compound, the Potency entry in assay [15] is “inactive”.
On to `CO[C@@H]1[C@H](OC(=O)NC(=O)CCl)CC[C@]2(CO2)[C@H]1[C@@]1(C)O[C@@H]1CC=C(C)C`, for which the Potency entry in assay [16], in [1], in assay [3], in assay [4], in assay [6] and in assay [13] was “inactive” each time. Further, in assay [15], the Potency result was “inactive”. In addition, the Potency in [14] is 0.0021 µM (active).
For `O=C(O)CC(Cl)C(=O)O` (centres undefined), the Potency result in assay [20], in assay [3], in [11], in assay [6], in assay [7] and in assay [13] was “inactive” each time. In addition, the Potency result in assay [18], in assay [14] and in assay [15] was “inactive” throughout. Moreover, in assay [17], the Potency is 2.76 µM (active). In addition, the outcome in [5], in [12] and in [8] was inactive.
Regarding `COc1ccc(-c2ccccc2)cc1NNC(=O)OC(C)C`, the Potency entry in [20], in assay [3], in assay [4] and in assay [6] was “inactive” each time. For the same compound, the compound was called inactive in assay [5], in assay [8] and in assay [9].
With `C=CC(=O)NCNC(=O)C=C`, the Potency entry in assay [1], in assay [4], in [6] and in [15] was “inactive” in each case. In addition, the compound was classed as inactive in assay [5] and in [9].
For `CCO[C@H]1O[C@@H]2OC3(C)CC[C@H]4[C@H](C)CC[C@@H]([C@H]1C)[C@@]24OO3`, the Potency entry in [2], in assay [3], in assay [4], in assay [11], in assay [6] and in assay [7] was “inactive” in each case. The Potency entry in assay [18], in assay [14] and in assay [15] was “inactive” each time. The compound was called inactive in [5], in assay [12], in assay [8], in [9] and in assay [19].
With `CC(=O)c1cc2c(cc1C)C(C)(C)C(C)CC2(C)C` (centres undefined), the Potency entry in assay [1], in assay [10], in [3], in assay [4], in [6] and in assay [7] was “inactive” throughout. The Potency entry in assay [13], in [14] and in assay [15] was “inactive” each time. Besides, the call in assay [5], in [12], in assay [8] and in assay [19] was inactive.
